The source of these data is paper PMC4336329 (PLoS ONE, 2015).

The structures appear in SMILES notation. Hit rate of the full screen: of about 310,000 compounds, about 14,000 (4.5%) showed an effect of 50% or more. The effect is printed as a negative number. Many of the other results were omitted from the sample, so strong results are more common in it than they were.
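Also: peak tail current of the secondary pulse compared with the same well before compound.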

human ether-à-go-go-related gene (hERG) potassium channel, sequence (Q12809 whole entry, looked up): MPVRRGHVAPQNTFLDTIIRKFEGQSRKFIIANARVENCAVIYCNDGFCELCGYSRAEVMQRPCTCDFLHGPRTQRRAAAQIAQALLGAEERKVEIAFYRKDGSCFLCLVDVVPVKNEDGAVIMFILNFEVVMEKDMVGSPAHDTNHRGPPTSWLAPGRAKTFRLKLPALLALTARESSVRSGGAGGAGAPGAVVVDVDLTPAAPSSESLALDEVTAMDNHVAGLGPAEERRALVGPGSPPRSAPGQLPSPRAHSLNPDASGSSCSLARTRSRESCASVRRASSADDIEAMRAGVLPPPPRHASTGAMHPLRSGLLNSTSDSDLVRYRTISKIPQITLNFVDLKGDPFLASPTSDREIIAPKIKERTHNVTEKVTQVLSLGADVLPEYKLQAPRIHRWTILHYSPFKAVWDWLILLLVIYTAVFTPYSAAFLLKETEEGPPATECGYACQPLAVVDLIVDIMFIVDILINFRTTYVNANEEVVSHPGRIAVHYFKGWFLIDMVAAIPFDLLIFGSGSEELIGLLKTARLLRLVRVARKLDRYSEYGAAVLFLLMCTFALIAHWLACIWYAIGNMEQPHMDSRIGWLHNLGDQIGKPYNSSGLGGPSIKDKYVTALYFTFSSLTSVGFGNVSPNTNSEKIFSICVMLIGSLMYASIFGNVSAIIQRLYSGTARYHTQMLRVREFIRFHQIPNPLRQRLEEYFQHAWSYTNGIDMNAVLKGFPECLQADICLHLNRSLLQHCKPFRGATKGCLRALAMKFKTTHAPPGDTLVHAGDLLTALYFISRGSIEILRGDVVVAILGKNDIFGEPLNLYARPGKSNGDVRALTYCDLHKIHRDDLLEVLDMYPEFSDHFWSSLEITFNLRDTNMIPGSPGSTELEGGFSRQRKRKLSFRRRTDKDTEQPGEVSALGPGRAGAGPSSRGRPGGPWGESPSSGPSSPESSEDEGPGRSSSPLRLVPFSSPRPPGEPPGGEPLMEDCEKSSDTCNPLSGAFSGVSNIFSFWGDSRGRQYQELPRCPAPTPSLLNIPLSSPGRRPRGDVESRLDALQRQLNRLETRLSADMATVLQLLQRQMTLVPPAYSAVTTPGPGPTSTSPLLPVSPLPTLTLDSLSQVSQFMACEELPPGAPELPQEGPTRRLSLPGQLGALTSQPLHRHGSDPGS

This experiment addresses human ether-à-go-go-related gene (hERG) potassium channel (human, UniProt Q12809). Put plainly: primary screen, population patch clamp on CHO cells stably expressing hERG; higher = less effect of the substance.
As to `CCC(C(=O)NCCc1ccccc1OC)n1nc(C)c2c(C)n(-c3ccccc3)nc2c1=O` (stereo not shown), the “hERG current change (%, negative = inhibition) at 10uM” value is -30%.

Take `COc1ccc(CN2C(=O)c3ccccc3C2=O)cc1C(=O)N(C)CC(=O)Nc1c(C)cccc1C`: the “hERG current change (%, negative = inhibition) at 10uM” value is recorded as -16.7%.

Consider `CN(C)CC1CCCCC1OC(=O)/C=C/c1ccc(Cl)cc1Cl.Cl` (stereo not shown), for which the “hERG current change (%, negative = inhibition) at 10uM” value is given as -32.4%.

On to `Cc1ccc2c(c1)nnn2C1CCN(CC(=O)Nc2ccc(F)cc2)CC1`, for which the “hERG current change (%, negative = inhibition) at 10uM” value was -65.4%.

`O=C1C=C(c2ccc3c(c2)OCO3)C[C@@H](c2ccc3c(c2)OCO3)C1`: the “hERG current change (%, negative = inhibition) at 10uM” value is 10.9%.

Consider `CC1(C)CC(=O)C(CC(=O)N2CCC(Cc3ccccc3)CC2)C(=O)C1`, for which the “hERG current change (%, negative = inhibition) at 10uM” value turned out to be 34.8%.

In the case of `COc1cccc(N2CCN(C(=O)c3cc4c(OC)c(OC)c(OC)cc4[nH]3)CC2)c1`, the “hERG current change (%, negative = inhibition) at 10uM” value is given as 9.11%.

With `O=C(/C=C/Nc1ccc(S(=O)(=O)Nc2ncccn2)cc1)c1cccs1`, the “hERG current change (%, negative = inhibition) at 10uM” value amounted to 4.26%.

As for `Brc1ccccc1OCCCN1CCCC1.O=C(O)C(=O)O`, the “hERG current change (%, negative = inhibition) at 10uM” value is reported as -12.4%.

With `O=C(c1cc2cc(Br)ccc2[nH]1)N1CCc2ccccc21`, the “hERG current change (%, negative = inhibition) at 10uM” value is 14%.

In the case of `COc1ccc(C(=O)CCc2ccccc2)cc1`, the “hERG current change (%, negative = inhibition) at 10uM” value is recorded as 9.03%.

Turning to `COc1ccc(-n2nnnc2SCC(=O)Nc2nc3c(s2)CCCC3)cc1`, the “hERG current change (%, negative = inhibition) at 10uM” value is given as 9.26%.

Consider `COc1ccc(-n2c(-c3ccccc3Br)nc3ccccc3c2=O)cc1`, for which the “hERG current change (%, negative = inhibition) at 10uM” value is recorded as -20.9%.

For `CN(CC(=O)Nc1ccc(Cl)c(C(F)(F)F)c1)C(=O)/C=C/c1ccco1`, the “hERG current change (%, negative = inhibition) at 10uM” value is recorded as 5.99%.

Take `COc1ccc(OC)c(S(=O)(=O)n2cnc3ccccc32)c1`: the “hERG current change (%, negative = inhibition) at 10uM” value is reported as -5.26%.

Take `CC1CC(C)CN(CCCNC(=O)c2nn(C)c3c2CS(=O)(=O)c2ccccc2-3)C1` (stereo not shown): the “hERG current change (%, negative = inhibition) at 10uM” value is listed as -64.2%.

For the compound `C/C(=N\NC(=O)c1ccc(CN2CCOCC2)cc1)c1cccc([N+](=O)[O-])c1`, the “hERG current change (%, negative = inhibition) at 10uM” value was -19.5%.

In the case of `CN(C(=O)c1ccc(OC2CCN(CCc3ccccc3)CC2)cc1)C1CCCCC1`, the “hERG current change (%, negative = inhibition) at 10uM” value was -63.5%.

On to `CC(=O)c1cc(CC=C(C)C)c(O)cc1O`, for which the “hERG current change (%, negative = inhibition) at 10uM” value stood at -3.51%.

For `O=C(c1nc(SCc2ccc([N+](=O)[O-])cc2)n2ccccc12)C(F)(F)F`, the “hERG current change (%, negative = inhibition) at 10uM” value is listed as -71.1%.

Turning to `O=C(O)c1n[nH]c2ccccc12`, the “hERG current change (%, negative = inhibition) at 10uM” value is -4.09%.

As to `O=C(O)C1CSC(c2ccccc2Cl)N1C(=O)c1ccc(Cl)cc1` (stereo not shown), the “hERG current change (%, negative = inhibition) at 10uM” value was 14.9%.

Turning to `O=C(COc1ccc(Cl)cc1)N1CCN(Cc2ccc([N+](=O)[O-])cc2)CC1.O=C(O)C(=O)O`, the “hERG current change (%, negative = inhibition) at 10uM” value is listed as -74.2%.

In the case of `Cc1ccc(OCCn2cc(/C=N/NC(=O)c3ccncc3)c3ccccc32)cc1`, the “hERG current change (%, negative = inhibition) at 10uM” value is on record as -7.64%.

With `CCOC(=O)C1(Cc2ccccc2)CCCN(C(=O)c2ccc(-n3ccnc3)cc2)C1` (stereo not shown), the “hERG current change (%, negative = inhibition) at 10uM” value is listed as -58.4%.

Take `COc1cc([N+](=O)[O-])ccc1NC(=O)COC(=O)CCOc1ccc(C)cc1`: the “hERG current change (%, negative = inhibition) at 10uM” value is listed as -11.2%.

Turning to `O=C(NCc1ccccc1)C1=C[C@@H](c2coc3ccccc3c2=O)C[C@@H](OCCCCO)O1`, the “hERG current change (%, negative = inhibition) at 10uM” value was -83.1%.

For the compound `Cc1ccc(C(C(=O)NC2CCCCC2)N(Cc2ccco2)C(=O)C2COc3ccccc3O2)o1` (stereo not shown), the “hERG current change (%, negative = inhibition) at 10uM” value is on record as -6.27%.

With `CN=C1S/C(=C/c2cn(CC(=O)OC)c3ccccc23)C(=O)N1C`, the “hERG current change (%, negative = inhibition) at 10uM” value was 11.1%.

As to `CN(C)CC1CCCCC1OC(=O)c1ccc(Cl)c(Cl)c1.Cl` (stereo not shown), the “hERG current change (%, negative = inhibition) at 10uM” value is recorded as -52.1%.

In the case of `CN(c1cccc(NC(=O)c2cccc([N+](=O)[O-])c2)c1)S(C)(=O)=O`, the “hERG current change (%, negative = inhibition) at 10uM” value is 13.1%.

Consider `CCCn1c(CCC(=O)O)nc2cc(S(=O)(=O)N3CCCC3)ccc21`, for which the “hERG current change (%, negative = inhibition) at 10uM” value was 12.1%.

As for `COc1ccccc1C1C=C(c2ccc(Cl)cc2)Nc2nc(N3C(=O)CCC3=O)nn21` (stereo not shown), the “hERG current change (%, negative = inhibition) at 10uM” value is -32.8%.

Take `COc1cccc(/C=C/C(=O)OCC(=O)NCC2CCCCC2)c1OC`: the “hERG current change (%, negative = inhibition) at 10uM” value is recorded as 8.32%.

As for `COC(=O)C(NC(=O)c1ccc(F)cc1)(Nc1ncc(S(=O)(=O)c2ccc([N+](=O)[O-])cc2)s1)C(F)(F)F` (stereo not shown), the “hERG current change (%, negative = inhibition) at 10uM” value is listed as -52.9%.

As for `CCC(C)[C@H](NC(=O)NCc1ccccc1Cl)C(=O)OC` (stereo partly shown), the “hERG current change (%, negative = inhibition) at 10uM” value was determined as 12%.

On to `Cc1ccc2cc(C(=O)O)c(C)nc2c1`, for which the “hERG current change (%, negative = inhibition) at 10uM” value is listed as 11.6%.

Regarding `O=C(OCc1nnc(-c2ccc([N+](=O)[O-])cc2)o1)C1CCN(C(=O)c2ccc(F)cc2)CC1`, the “hERG current change (%, negative = inhibition) at 10uM” value was -76%.

As to `CN(c1ccccc1)c1nc(N)c([N+](=O)[O-])c(Nc2cccc(F)c2)n1`, the “hERG current change (%, negative = inhibition) at 10uM” value was 24%.

`CCN(C(=O)COC(=O)c1ccc2ccccc2c1)c1c(N)n(Cc2ccccc2)c(=O)[nH]c1=O`: the “hERG current change (%, negative = inhibition) at 10uM” value was 14.1%.

For `CCC(C)NC(=O)CCc1nc2ccccc2n1-c1ccccc1` (stereo not shown), the “hERG current change (%, negative = inhibition) at 10uM” value is 2.77%.

Turning to `CCn1c(CSc2nc3ccccc3s2)nnc1SCC(=O)c1ccc(O)cc1O`, the “hERG current change (%, negative = inhibition) at 10uM” value is 12.2%.

On to `C=CCn1c(COc2ccccc2)nc2ccccc21`, for which the “hERG current change (%, negative = inhibition) at 10uM” value is -7.62%.

Regarding `CCCCCCCNC(=O)C1(CC2CC(c3ccc(Cl)cc3)=NO2)CCN(C(=O)c2ccccc2)CC1` (stereo not shown), the “hERG current change (%, negative = inhibition) at 10uM” value is recorded as -15.8%.

On to `COc1ccc(C(C(=O)NC2CCCCC2)N(Cc2cccnc2)C(=O)c2snc(C(N)=O)c2N)cc1` (stereo not shown), for which the “hERG current change (%, negative = inhibition) at 10uM” value is -11.8%.

Regarding `Cc1cc(N2CCN(C)CC2)n2cc(-c3ccc(F)cc3)nc2n1`, the “hERG current change (%, negative = inhibition) at 10uM” value is recorded as -87.6%.
